Laboratory results as given in publication PMC10812921, “Transcriptional Coactivator BOB1 (OBF1, OCA-B) Modulates the Specificity of DNA Recognition by the POU-Domain Factors OCT1 and OCT2 in a Monomeric Configuration”.

Tests used:
[1] = target: POU1 (OCT1 POU domain) (human, UniProt P14859 260-458); test: EMSA-SELEX-seq; no BOB1; 20 mM Tris-HCl pH 7.6, 140 mM NaCl, 10% glycerol, 0.5 mM EDTA, 0.05% Triton X-100, 0.1 mg/mL BSA, 0.1 mg/mL poly(dI-dC), 5 mM DTT, room temperature, 20 min; high values mean tight binding; conditions: protein: recombinant; dsDNA, one strand shown
POU1 (OCT1 POU domain), sequence (P14859 260-458): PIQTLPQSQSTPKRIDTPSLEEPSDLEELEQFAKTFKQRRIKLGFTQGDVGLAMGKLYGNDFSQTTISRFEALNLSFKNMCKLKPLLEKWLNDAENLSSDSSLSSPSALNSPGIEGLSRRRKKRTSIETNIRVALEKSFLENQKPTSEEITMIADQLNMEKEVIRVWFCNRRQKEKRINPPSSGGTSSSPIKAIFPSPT
Summary of the method: (§1)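 Binding preference is reported as the percentage of sequenced 8-mers that match a motif pattern. Tagged POU-domain proteins were made in E. coli BL21, purified under denaturing conditions and renatured. A 30 ng portion was combined with 300 ng of a PCR-amplified double-stranded random 35-nt library, with or without 28 ng coactivator protein, in 20 μL Tris–HCl pH 7.6 binding buffer for 20 min at RT. Complex bands were excised from native 6% PAGE, eluted and PCR-amplified over four rounds before Illumina sequencing.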

[2] = target: T1, POU2 (OCT2 POU domain) (human, UniProt P09086 175-386); test: as above; conditions: protein: recombinant; dsDNA, one strand shown
T1 sequence: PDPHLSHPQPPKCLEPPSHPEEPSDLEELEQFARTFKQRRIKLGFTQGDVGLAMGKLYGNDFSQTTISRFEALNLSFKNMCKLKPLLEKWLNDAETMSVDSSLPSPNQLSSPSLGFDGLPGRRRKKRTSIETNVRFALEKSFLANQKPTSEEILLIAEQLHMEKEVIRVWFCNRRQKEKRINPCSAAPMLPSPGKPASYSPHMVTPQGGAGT
Summary of the method: as §1

[3] = target: POU1 (OCT1 POU domain);BOB1 (OBF1, OCA-B) (human;human, UniProt P14859;Q16633 260-458;1-256, |); test: EMSA-SELEX-seq; with BOB1 (ternary complex band); 20 mM Tris-HCl pH 7.6, 140 mM NaCl, 10% glycerol, 0.5 mM EDTA, 0.05% Triton X-100, 0.1 mg/mL BSA, 0.1 mg/mL poly(dI-dC), 5 mM DTT, room temperature, 20 min; high values mean tight binding; conditions: protein: recombinant;recombinant; copies: 1;1; dsDNA, one strand shown
Summary of the method: as §1

[4] = target: T2, POU2 (OCT2 POU domain);BOB1 (OBF1, OCA-B) (human;human, UniProt P09086;Q16633 175-386;1-256, |); test: as above; conditions: protein: recombinant;recombinant; copies: 1;1; dsDNA, one strand shown
T2 sequence 1: T1 sequence
T2 sequence 2: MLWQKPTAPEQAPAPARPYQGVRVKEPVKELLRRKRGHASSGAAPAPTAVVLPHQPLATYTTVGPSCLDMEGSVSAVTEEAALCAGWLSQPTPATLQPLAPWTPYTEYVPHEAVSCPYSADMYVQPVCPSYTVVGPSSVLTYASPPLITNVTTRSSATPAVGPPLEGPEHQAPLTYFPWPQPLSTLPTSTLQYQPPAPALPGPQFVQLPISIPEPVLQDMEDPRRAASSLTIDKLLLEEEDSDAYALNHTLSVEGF
Summary of the method: as §1

Row | Sequence | binding signal [1] | binding signal [2] | binding signal [3] | binding signal [4]
1 | ACCCGAAG | 0.0126 % of ANNNNAAN 8-mers | 0.0109 % of ANNNNAAN 8-mers | 0.0129 % of ANNNNAAN 8-mers | 0.0132 % of ANNNNAAN 8-mers
2 | ACTTAAAC | 0.0336 % of ANNNNAAN 8-mers | 0.046 % of ANNNNAAN 8-mers | 0.0277 % of ANNNNAAN 8-mers | 0.0355 % of ANNNNAAN 8-mers
3 | AGCTTAAC | 0.0194 % of ANNNNAAN 8-mers | 0.0219 % of ANNNNAAN 8-mers | 0.0195 % of ANNNNAAN 8-mers | 0.0165 % of ANNNNAAN 8-mers
4 | AACGAAAC | 0.0225 % of ANNNNAAN 8-mers | 0.027 % of ANNNNAAN 8-mers | 0.0238 % of ANNNNAAN 8-mers | 0.0157 % of ANNNNAAN 8-mers
5 | AATTAAAG | 0.187 % of ANNNNAAN 8-mers | 0.22 % of ANNNNAAN 8-mers | 0.112 % of ANNNNAAN 8-mers | 0.121 % of ANNNNAAN 8-mers
6 | AATCGAAA | 0.0622 % of ANNNNAAN 8-mers | 0.0512 % of ANNNNAAN 8-mers | 0.0613 % of ANNNNAAN 8-mers | 0.0438 % of ANNNNAAN 8-mers
7 | AAGTAAAC | 0.0477 % of ANNNNAAN 8-mers | 0.0489 % of ANNNNAAN 8-mers | 0.0535 % of ANNNNAAN 8-mers | 0.0487 % of ANNNNAAN 8-mers
8 | ACCGGAAA | 0.0271 % of ANNNNAAN 8-mers | 0.0236 % of ANNNNAAN 8-mers | 0.0265 % of ANNNNAAN 8-mers | 0.0281 % of ANNNNAAN 8-mers
9 | ATGCCAAT | 0.0648 % of ANNNNAAN 8-mers | 0.0857 % of ANNNNAAN 8-mers | 0.0609 % of ANNNNAAN 8-mers | 0.0627 % of ANNNNAAN 8-mers
10 | AATGGAAT | 0.138 % of ANNNNAAN 8-mers | 0.212 % of ANNNNAAN 8-mers | 0.125 % of ANNNNAAN 8-mers | 0.147 % of ANNNNAAN 8-mers
11 | AAGAAAAA | 0.0934 % of ANNNNAAN 8-mers | 0.0921 % of ANNNNAAN 8-mers | 0.105 % of ANNNNAAN 8-mers | 0.0669 % of ANNNNAAN 8-mers
12 | AATAGAAG | 0.0534 % of ANNNNAAN 8-mers | 0.0587 % of ANNNNAAN 8-mers | 0.0558 % of ANNNNAAN 8-mers | 0.057 % of ANNNNAAN 8-mers
13 | AAGAGAAA | 0.0511 % of ANNNNAAN 8-mers | 0.0621 % of ANNNNAAN 8-mers | 0.0531 % of ANNNNAAN 8-mers | 0.038 % of ANNNNAAN 8-mers
14 | ATGCCAAC | 0.0225 % of ANNNNAAN 8-mers | 0.0293 % of ANNNNAAN 8-mers | 0.025 % of ANNNNAAN 8-mers | 0.0124 % of ANNNNAAN 8-mers
15 | ATTCTAAA | 0.0946 % of ANNNNAAN 8-mers | 0.123 % of ANNNNAAN 8-mers | 0.0542 % of ANNNNAAN 8-mers | 0.0726 % of ANNNNAAN 8-mers
16 | AAATCAAT | 0.139 % of ANNNNAAN 8-mers | 0.143 % of ANNNNAAN 8-mers | 0.162 % of ANNNNAAN 8-mers | 0.148 % of ANNNNAAN 8-mers
17 | ACCATAAT | 0.082 % of ANNNNAAN 8-mers | 0.0967 % of ANNNNAAN 8-mers | 0.0367 % of ANNNNAAN 8-mers | 0.0495 % of ANNNNAAN 8-mers
18 | ACCTGAAA | 0.0183 % of ANNNNAAN 8-mers | 0.0247 % of ANNNNAAN 8-mers | 0.0215 % of ANNNNAAN 8-mers | 0.019 % of ANNNNAAN 8-mers
19 | AGTTTAAT | 0.129 % of ANNNNAAN 8-mers | 0.156 % of ANNNNAAN 8-mers | 0.0882 % of ANNNNAAN 8-mers | 0.111 % of ANNNNAAN 8-mers
20 | ATGTGAAT | 0.138 % of ANNNNAAN 8-mers | 0.158 % of ANNNNAAN 8-mers | 0.0921 % of ANNNNAAN 8-mers | 0.134 % of ANNNNAAN 8-mers
21 | ATCTCAAA | 0.0435 % of ANNNNAAN 8-mers | 0.0443 % of ANNNNAAN 8-mers | 0.0574 % of ANNNNAAN 8-mers | 0.038 % of ANNNNAAN 8-mers
22 | ACCATAAG | 0.0324 % of ANNNNAAN 8-mers | 0.0414 % of ANNNNAAN 8-mers | 0.0238 % of ANNNNAAN 8-mers | 0.0248 % of ANNNNAAN 8-mers
23 | ATTTAAAC | 0.137 % of ANNNNAAN 8-mers | 0.161 % of ANNNNAAN 8-mers | 0.117 % of ANNNNAAN 8-mers | 0.109 % of ANNNNAAN 8-mers
24 | AAGCCAAT | 0.0282 % of ANNNNAAN 8-mers | 0.0247 % of ANNNNAAN 8-mers | 0.0261 % of ANNNNAAN 8-mers | 0.0272 % of ANNNNAAN 8-mers
25 | AGTTGAAT | 0.0927 % of ANNNNAAN 8-mers | 0.119 % of ANNNNAAN 8-mers | 0.0667 % of ANNNNAAN 8-mers | 0.0834 % of ANNNNAAN 8-mers
26 | ATACAAAT | 0.318 % of ANNNNAAN 8-mers | 0.269 % of ANNNNAAN 8-mers | 0.526 % of ANNNNAAN 8-mers | 0.498 % of ANNNNAAN 8-mers
27 | AGCGTAAA | 0.0427 % of ANNNNAAN 8-mers | 0.0455 % of ANNNNAAN 8-mers | 0.0347 % of ANNNNAAN 8-mers | 0.0396 % of ANNNNAAN 8-mers
28 | AAACTAAC | 0.0256 % of ANNNNAAN 8-mers | 0.0316 % of ANNNNAAN 8-mers | 0.03 % of ANNNNAAN 8-mers | 0.0289 % of ANNNNAAN 8-mers
29 | AGACAAAA | 0.0675 % of ANNNNAAN 8-mers | 0.0489 % of ANNNNAAN 8-mers | 0.0808 % of ANNNNAAN 8-mers | 0.0322 % of ANNNNAAN 8-mers
30 | ACTGGAAC | 0.0168 % of ANNNNAAN 8-mers | 0.0207 % of ANNNNAAN 8-mers | 0.0183 % of ANNNNAAN 8-mers | 0.0206 % of ANNNNAAN 8-mers
